JMJD2A Tudor: qHTS Assay for Inhibitors of JMJD2A-Tudor Domain | Potency, µM (top dose mostly 114 µM), for inactives: at the top dose activity change, negative = inhibition, actives largely listed as inhibitors | actives 4.4% (n = 390,000) | AlphaScreen JMJD2A-Tudor / H3K4me3 peptide binding | Lysine-specific demethylase 4A (Homo sapiens), O75164; note: % is set by controls: 0 for no effect and ±100 for the full control effect; nearly all actives have a fitted effect of over 50% in size
BAZ2B block: qHTS Assay for Inhibitors of BAZ2B; actives 4.4% (n = 360,000); AID 504333, 2011; AlphaScreen BAZ2B-H3K14Ac peptide displacement; Potency, µM (doses to about 114 µM), for inactives: at the top dose activity change, negative = inhibition, usual class: inhibitors; Bromodomain adjacent to zinc finger domain protein 2B (Homo sapiens), Q9UIF8; note: % is set by controls: 0 for no effect and ±100 for the full control effect; nearly all actives have a fitted effect of over 60% in size
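BAZ2B 50 nM plus b-H3(5-23)K14Ac 50 nM, PBS pH 7.4/0.01% Tween-20, 30 min RT; compound added (max 110 uM), 30 min RT; streptavidin donor/Ni-chelate acceptor beads 10 ug/mL final, 20 min dark; AlphaScreen read.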
L3MBTL1 inh: qHTS Assay for the Inhibitors of L3MBTL1; AlphaScreen L3MBTL1–H3K9me1 peptide binding; Potency, µM (top dose mostly 57.1 µM), without a hit: at the highest dose activity, negative = inhibition, actives largely listed as inhibitors; actives 0.66% (n = 230,000); AID 485360, 2010; note: % is set by controls: 0 for no effect and ±100 for the full control effect; nearly all actives have a fitted effect of over 60% in size
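First, the protein-peptide complex forms for 30 min at room temperature (L3MBTL1 50 nM, biotinylated H3K9me1 peptide 75 nM). Next, compounds are pin-transferred and incubated 30 min. Finally, AlphaScreen beads are added and read after 30 min.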
HP1b binding inh: HTS for Inhibitors of HP1-beta Chromodomain Interactions with Methylated Histone Tails. Chromobox protein homolog 1 (Homo sapiens), P83916. AlphaScreen HP1-beta / biotin-H3K9me3 peptide binding. Potency, µM (top dose mostly 114 µM), for inactives: top-dose activity change, negative = inhibition, actives largely listed as inhibitors. actives 0.56% (n = 390,000). AID 540317, 2011; note: nearly all actives have a fitted effect of over 70% in size
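AlphaScreen: HP1-beta (50 nM) preformed 30 min with biotin-H3(1-18)K9me3 peptide (50 nM) in PBS pH 7.4, 0.01% Tween-20. Compound added for 30 min at RT, then streptavidin donor/nickel chelate acceptor beads (10 ug/mL) for 30 min.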
G9a block: qHTS Assay for Inhibitors of Histone Lysine Methyltransferase G9a. Histone-lysine N-methyltransferase EHMT2 (Homo sapiens), Q96KQ7. G9a H3K9 monomethylation, AlphaScreen, 2 h. Potency, µM (highest dose often 102 µM), without a hit: at the top dose activity, negative = inhibition, hits mostly inhibitors. actives 8.8% (n = 350,000). AID 504332, 2011; note: % is set by controls: 0 for no effect and ±100 for the full control effect; nearly all actives have a fitted effect of over 75% in size
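AlphaScreen detection with an anti-monomethyl H3K9 antibody quantified product after a 2 h room-temperature reaction containing 500 nM biotinylated H3K9 peptide, 20 µM SAM and 20 nM enzyme, which had been preincubated 15 min with compound.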
Active calls of the source: *; ? = inconclusive; . = not tested or not shown; ! = a repeat was not active; [ ] = dose if it differs, or a comment. Compounds with a hit are over-represented: about 11% of the library has one in this group of screens. Calls come from the whole dose curve; as a rule, active = well fitted inhibition curve with a large enough effect; inconclusive = small, poorly fitted or top-dose-only effect; inactive = no such curve, though single readings can be large or run the other way. Potency is the fitted concentration of half-maximal effect.

SMILES	JMJD2A Tudor	BAZ2B block	L3MBTL1 inh	HP1b binding inh	G9a block
CCC(c1nnnn1CCOC)N1CCN(C(=O)c2ccco2)CC1 (stereo unspecified)	?	50µM*	10%	19%	.
COc1cc(OC)c(OC)cc1CCC(C)NCCC(c1ccccc1)c1ccccc1 (stereo unspecified)	45µM*	13µM*	.	?	-3%[2.33 µM]
Nc1ncnc2c1nc(Cl)n2[C@@H]1O[C@H](CO)[C@@H](O)[C@@H]1O	-12%[57.1 µM]	.	.	4%[57 µM]	.
O=C(O)c1cccc(-n2c(O)c(C=C3N=c4ccccc4=N3)sc2=S)c1	?	-37%	-25%	-16%	50µM*
CN(C)C(=O)/N=N/C(=O)N(C)C	.	.	.	.	2.7µM*
O=C1CN=C(Nc2ccccc2)N1Cc1cccs1	-10%	3%[57.1 µM]	9%	42%	79µM*
Nc1ccc(N2CCN(C(=O)c3ccco3)CC2)cc1	?	?	-7%	-7%	20µM*
COc1ccc(-c2cn(-c3ccc(C)cc3)c(S(=O)(=O)CC(=O)Nc3ccccc3)n2)cc1	?	-27%	.	28%	?
CCc1ccc(N2CC(c3nnc(NC(=O)c4ccco4)s3)CC2=O)cc1 (stereo unspecified)	-14%	-19%	.	11%	14µM*
CC(C)C(=O)NC(c1cccs1)c1cc([N+](=O)[O-])c2cccnc2c1O (stereo unspecified)	16µM*	5µM*	10µM*	0%	14µM*
COc1ccc(C=O)cc1COc1ccc2c(c1)OCO2	7.1µM*	?	-18%	-30%	9%[0.501 µM]
Nc1cc2c(cc1C(=O)c1ccc(Cl)cc1)OCCO2	50µM*	35µM*	.	-56%	45µM*
CCOP(=O)(OCC)C(C#N)=C1SCN(c2ccc(Cl)cc2)CS1	79µM*	8%	-3%	-2%	?
O=C(Cc1cccs1)N=Nc1c(O)[nH]c2ccccc12	-15%	-31%	.	21%	22%[59 µM]
Cc1ccc(C)c(N2CCN(C3(c4ccccc4)C(=O)c4ccccc4C3=O)CC2)c1	?	6.3µM*	.	-24%	7.1µM*
C[C@@](Cc1ccc(O)c(O)c1)(NN)C(=O)O	79µM*	5%	4%	?	3.2µM*!
CNC(=O)Nc1ccc2snnc2c1	-16%	14%	.	28%	50µM*
O=C1c2ccccc2C(=O)N1c1ncccc1O	-19%	.	.	.	.
COc1cccc(CNC(=O)c2ccc(-c3nc(CS(=O)(=O)c4ccccc4)c(C)o3)cc2)c1	-5%	-6%	.	15%	-32%[59 µM]
CCOC(=O)c1cccc(NC(=O)c2cc3c(Cl)nc4ccc(C)cc4c3s2)c1	-2%	-5%	.	33%	-24%[59 µM]
O=C(CSc1n[nH]c(-c2ccco2)n1)Nc1ccc(Br)cc1	45µM*	-33%	.	-22%[57 µM]	-2%
Cc1ccc2[nH]c(=O)c(C(c3nnnn3CC3CCCO3)N3CCc4ccccc4C3)cc2c1 (stereo unspecified)	-28%	?	.	37%	2µM*
CCOc1ccc(NC(=O)c2cccc(-n3cccc3)c2)cc1S(=O)(=O)N1CCOCC1	.	5µM*	5.6µM*	.	-7%[2.33 µM]
CCOc1ccc(C(=S)N2CCCC2)cc1	-5%	3%	.	17%	25%[2.33 µM]
Fc1ccccc1C(c1nnnn1Cc1ccc2c(c1)OCO2)N1CCN(Cc2ccco2)CC1 (stereo unspecified)	-34%	-4%	-11%	2%	50µM*
SMILES	JMJD2A Tudor	BAZ2B block	L3MBTL1 inh	HP1b binding inh	G9a block
COc1ccc(S(=O)(=O)NCCS(=O)(=O)N2CCN(c3ccccc3)CC2)cc1C	-33%	-13%	.	16%[57 µM]	5%[59 µM]
Cn1c(N)c(C#N)c2c(c1=S)COC(C)(C)C2	-11%	2%	.	12%	-16%
O=c1[nH]c(CSc2nnc(COc3ccccc3)n2-c2ccccc2)nc2ccccc12	?	3%	?	-18%	4.5µM*
O=C1C(=Cc2cccn2-c2ccc(O)cc2)C(=O)c2ccccc21	-7%	?	2%	28%	.
O=C(O)c1ccc(O)c(O)c1	-21%	-36%	?	28%	.
CC(=O)c1cc2c(s1)c1cnn(Cc3ccccc3F)c(=O)c1n2C	-15%	.	.	.	.
S=c1[nH]nc(-c2ccncc2)n1/N=C/c1ccccc1	7.9µM*	-7%	1%	11%	1.3µM*
Clc1cccc(-c2nc3ccccn3c2Nc2ccc3c(c2)OCCO3)c1	22µM*	11µM*	.	?	?
O=C(CSc1cccc[n+]1[O-])c1ccc(Cl)s1	3%	-19%	4%	36%	10µM*
COCCn1nnnc1C(c1ccc(OC)cc1)N1CCN(C(=O)c2ccco2)CC1 (stereo unspecified)	-15%	-15%	.	31%	?
O=[N+]([O-])c1cc([N+](=O)[O-])c(Oc2cncc(Cl)c2)cc1NC1CCCCCCC1	?	?	2%	?	?
CCN(CC)c1ccc(NC(=O)CNCc2ccccc2Cl)c(C)c1	10µM*	18µM*	.	25µM*	35µM*
CCCCCCOc1ccc(N2C(=O)CC(NCc3ccc(S(N)(=O)=O)cc3)C2=O)cc1 (stereo unspecified)	-4%	-3%	-3%	35%	3%
COc1ccc(/C(O)=C2\C(=O)C(=O)N(CCN(C)C)C2c2cc(OC)c(OC)c(OC)c2)c(C)c1 (stereo unspecified)	-31%	79µM*	.	5%	?
CCCc1cc(C(=O)NNC(=S)NCC2CCCO2)cs1 (stereo unspecified)	5%	7%	-14%	39%	5%[59 µM]
O=C1OC(c2ccccc2)=C/C1=C/c1cccs1	?	10µM*	-24%	-8%	13µM*
CC(C)CCNC(=O)NC(=O)CSc1nnc2ccccn12	3%	15%	-4%	18%	5%[59 µM]
O=c1[nH]c2ccc(NCc3ccccc3OCc3ccc(Cl)cc3)cc2[nH]1	28µM*	22µM*	?	?	25µM*
CCCOP(=O)(c1ccc(N(C)C)cc1)C(O)c1ccc(N(C)C)cc1 (stereo unspecified)	8.9µM*	-23%	.	24%	0.71µM*
COc1ccc(-n2c(C)cc(C(=O)COc3ccc(C)nc3[N+](=O)[O-])c2C)cc1	9%	?	-11%	37%	?
Cc1ccc(Cl)cc1NS(=O)(=O)c1ccc2oc(=O)c3ncn(C)c3c2c1	6%	-21%	.	31%	-10%[59 µM]
Cc1ccc(NC(=O)C2CCC(CNS(=O)(=O)c3csc(C(N)=O)c3)CC2)cc1Cl (stereo unspecified)	2%	3%	.	17%	8%[59 µM]
